# From PubChem BioAssay (EPA / NIEHS)
# Results filed as inconclusive are left out. Activity calls are given as the source filed them. The calls were made as follows, unless noted: active = hit-call score of the fitted dose curve at least 0.9, where 1 is the maximum; inactive = score below 0.9.
# Legend:
# [1] = CCTE_Shafer_MEA_dev_burst_rate: CCTE's Neural Network Formation Assay for Burst Rate, Shafer Lab (AID 2284042)
# Outline: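 Rat primary cortical cultures on PEI/laminin MEA; compound from plating, re-dosed at DIV 5, 9 media change. Single-electrode bursts/recording length, well mean of active electrodes; AUC over DIV 5–12 recordings; loss-of-signal vs DMSO.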
# [2] = CCTE_Shafer_MEA_dev_bursting_electrodes_number: CCTE's Neural Network Formation Assay for Number of Bursting Electrodes, Shafer Lab (AID 2284043; active = hit-call score of the fitted dose curve at least 0.9, where 1 is the maximum)
# Outline: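 Primary rat cortical neurons plated on 16-electrode MEA wells, exposed from day 0 with compound renewed at DIV 5 and 9. Electrodes bursting ≥1 burst per 2 min counted on days 5, 7, 9 and 12; trapezoidal AUC across days, fitted for loss versus DMSO.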
# [3] = CCTE_Shafer_MEA_dev_per_burst_interspike_interval: CCTE's Neural Network Formation Assay for Burst Interspike Interval, Shafer Lab (AID 2284044);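 also: mean spike spacing inside bursts as AUC over recordings on days 5 7 9 12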
# Outline: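 Mean interspike interval within single-electrode bursts, averaged over bursting electrodes, from rat cortical cultures on MEA plates recorded on days 5, 7, 9 and 12. Continuous compound exposure from plating; trapezoidal AUC fitted downward relative to DMSO.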
# [4] = CCTE_Shafer_MEA_dev_burst_duration_mean: CCTE's Neural Network Formation Assay for Mean Burst Duration, Shafer Lab (AID 2284045)
# Outline: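 Primary rat cortical neurons on 48-well 16-electrode MEA plates, exposed from day 0 with renewal at DIV 5 and 9; spontaneous activity recorded on days 5, 7, 9, 12. Well-mean burst duration across bursting electrodes, collapsed as trapezoidal AUC; DMSO baseline.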
# [5] = CCTE_Shafer_MEA_dev_interburst_interval_mean: CCTE's Neural Network Formation Assay for Mean Interburst Interval, Shafer Lab (AID 2284046);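 also: well-mean interburst interval of bursting electrodes as AUC over four recording days; curve fitted for decrease in interburst interval relative to DMSO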
# Outline: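 Rat cortical neurons, 1.5 x 10^5 cells/well, 48-well MEA; compound from day 0 through DIV 12, media and treatment renewed DIV 5/9. Recordings DIV 5, 7, 9, 12; well-mean interburst interval → trapezoidal AUC, loss direction vs DMSO.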
# [6] = CCTE_Shafer_MEA_dev_inter_network_spike_interval_mean: CCTE's Neural Network Formation Assay for Mean Inter-network Spike Interval, Shafer Lab (AID 2284047)
# Outline: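 Primary rat cortical neurons on PEI-coated 48-well MEAs (16 electrodes/well) were exposed from plating day 0 to DIV 12, with dosing renewed at DIV 5 and 9. Recordings at DIV 5, 7, 9, 12 were collapsed by trapezoidal AUC, loss-of-signal fit vs DMSO.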
# [7] = CCTE_Shafer_MEA_dev_network_spike_number: CCTE's Neural Network Formation Assay for Number of Network Spikes, Shafer Lab (AID 2284048)
# Outline: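 Primary rat cortical neurons on PEI/laminin 48-well MEA plates, dosed from plating day 0 for 12 days, renewed at DIV 5 and 9. Network spike counts recorded DIV 5, 7, 9, 12, collapsed as trapezoidal AUC; DMSO baseline.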
# [8] = CCTE_Shafer_MEA_dev_spike_duration_mean: CCTE's Neural Network Formation Assay for Mean Spike Duration, Shafer Lab (AID 2284051);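 also: mean network spike duration pooled as area under curve over DIV 5 to 12 recordings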
# Outline: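 Rat cortical primary cultures, 48-well MEA (16 electrodes/well); compound from plating, renewed DIV 5, 9. Network spike duration (AxIS adaptive detector) recorded DIV 5/7/9/12, combined as trapezoidal AUC; loss direction vs DMSO.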
# [9] = CCTE_Shafer_MEA_dev_network_spike_duration_std: CCTE's Neural Network Formation Assay for Standard Deviation of Network Spike Duration, Shafer Lab (AID 2284052);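 also: area under curve of spike duration SD across recording days 5 to 12; hits are decreases in network spike duration SD versus DMSO vehicle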
# Outline: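 Rat cortical cultures, 1.5 x 10^5 cells/well, exposed continuously from plating to DIV 12 with media/compound renewal at DIV 5, 9. Spontaneous activity recorded DIV 5/7/9/12, AxIS adaptive spike detector; AUC across days; negative direction vs DMSO.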
# [10] = CCTE_Shafer_MEA_dev_per_network_spike_spike_number_mean: CCTE's Neural Network Formation Assay for Mean Number of Spikes in a Network Spike, Shafer Lab (AID 2284053)
# Outline: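 Rat cortical primary cultures on 48-well MEA; compound from day 0, re-dosed with full media change DIV 5, 9. Recorded DIV 5, 7, 9, 12; spikes in 0.05 s window at network-spike peak ÷ total network spikes; AUC; loss vs DMSO.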
# [11] = CCTE_Shafer_MEA_dev_per_network_spike_spike_percent: CCTE's Neural Network Formation Assay for Percent of Spikes in a Network Spike, Shafer Lab (AID 2284054)
# Outline: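 Rat primary cortical neurons were grown on 48-well MEA plates (16 electrodes/well), exposed from plating day 0 through day 12, with treatment renewed on DIV 5 and 9. Percent of spikes within 0.05 s network-spike peaks was measured, summarised as AUC across days 5, 7, 9, 12.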
# [12] = CCTE_Shafer_MEA_dev_LDH: CCTE's Lactate Dehydrogenase Assay for Cytotoxicity in the Neural Network Formation Assay, Shafer Lab (AID 2284068; active = hit-call score of the fitted dose curve at least 0.9, where 1 is the maximum;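 also: exposure for twelve days from plating with re-dosing on DIV 5 and 9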)
# Outline: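 Rat cortical primary neurons, MEA culture; dosing day 0–12, full medium plus compound exchange DIV 5, 9. Read-out: LDH enzyme activity, spectrophotometric. DMSO = negative control/baseline; signal loss → cytotoxicity.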
# [13] = CCTE_Shafer_MEA_dev_mutual_information_norm: CCTE's Neural Network Formation Assay for Mutual Information Normalization, Shafer Lab (AID 2284091)
# Outline: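 Primary rat cortical neurons on PEI-coated 48-well MEA plates, 1.5 x 10^5 cells/well, exposed from day 0 through day 12 with re-dosing at DIV 5 and 9. Mutual information between electrodes recorded days 5, 7, 9, 12; trapezoidal AUC, loss-of-signal fit versus DMSO.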
# [14] = CCTE_Shafer_MEA_dev_correlation_coefficient_mean: CCTE's Neural Network Formation Assay for Mean Correlation Coefficient, Shafer Lab (AID 2284093)
# Outline: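 Rat cortical cultures, 1.5 x 10^5 cells/well, dosed from day 0 for 12 days. Spontaneous spikes recorded DIV 5/7/9/12; electrode-pair correlation coefficients averaged, AUC taken. Fit in loss direction vs DMSO.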
# [15] = TAMU_PeakParms_SingleDonor1434_Chronotropy: Texas A&M University (TAMU) 1.5-hr Human Induced Pluripotent Stem Cell (iPSC)-derived Cardiomyocytes Calcium (Ca+2) Flux Assay for Cardiotoxicity: Chronotropy (changes in peak frequency) (AID 2284217); conditions: actives raise or lower the signal
# Outline: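 iPSC-CMs, donor 1434; 4 conc (0.2–100 uM), 0.5% v/v DMSO, 90 min, 37C/5% CO2; Ca2+ flux fluorescence → peak.freq.avg; peak.freq.avg = 0 dropped; bidirectional fit vs DMSO; EC05 POD.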
# [16] = TAMU_HCS_1.5hr_SingleDonor1434_Cytotoxicity: Cytotoxicity Assessment using High-content Screening (HCS) Fluorescent Imaging for the Texas A&M University (TAMU) 1.5-hr Human Induced Pluripotent Stem Cell (iPSC)-derived Cardiotoxicity Assay (AID 2284234; active = hit-call score of the fitted dose curve at least 0.9, where 1 is the maximum)
# Outline: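 Human iPSC-derived cardiomyocytes dosed at 0.2, 1, 10, 100 uM final (0.5% DMSO) for 90 min at 37 C. Hoechst 33342-stained nuclei counted by 10x high-content imaging; POD is EC10, a 10% drop in total cell count versus DMSO.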
# [17] = TAMU_PeakParms_SingleDonor1434_Asystole: Texas A&M University (TAMU) 1.5-hr Human Induced Pluripotent Stem Cell (iPSC)-derived Cardiomyocytes Calcium (Ca+2) Flux Assay for Cardiotoxicity: Asystole (quiescence of beating) (AID 2284328; active = hit-call score of the fitted dose curve at least 0.9, where 1 is the maximum)
# Outline: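 Donor 1434 iPSC-cardiomyocytes exposed 90 min at 37C, 5% CO2, to 0.2, 1, 10 and 100 uM in 0.5% DMSO. Ca2+ dye fluorescence gave average peak frequency; POD is EC95, a 95% beat-rate drop versus controls.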
smiles,measurement,setting,value
c1ccc2cc3c(cc2c1)-c1cccc2cccc-3c12,outcome,[1],inactive
same,outcome,[2],inactive
same,outcome,[3],inactive
same,outcome,[4],inactive
same,outcome,[5],inactive
same,outcome,[6],inactive
same,outcome,[7],inactive
same,outcome,[8],inactive
same,outcome,[9],inactive
same,outcome,[10],inactive
same,outcome,[11],inactive
same,outcome,[12],inactive
same,outcome,[13],inactive
same,outcome,[14],inactive
same,AC50,[15],9.92 µM (active)
same,outcome,[16],inactive
same,outcome,[17],inactive
